# Beta2AR agonist – agonists of human beta-2 adrenergic receptor inducing internalization. hit rate 0.43% among 340,000. response, % (no concentration beside the values). Am2.2-beta2AR cells, FAP receptor internalization, flow cytometry;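 active means response above a set limit, near 3 SD of response in nonfluorescent compounds, cut at about 42% in these data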
# Target sequence (P07550 whole entry, looked up): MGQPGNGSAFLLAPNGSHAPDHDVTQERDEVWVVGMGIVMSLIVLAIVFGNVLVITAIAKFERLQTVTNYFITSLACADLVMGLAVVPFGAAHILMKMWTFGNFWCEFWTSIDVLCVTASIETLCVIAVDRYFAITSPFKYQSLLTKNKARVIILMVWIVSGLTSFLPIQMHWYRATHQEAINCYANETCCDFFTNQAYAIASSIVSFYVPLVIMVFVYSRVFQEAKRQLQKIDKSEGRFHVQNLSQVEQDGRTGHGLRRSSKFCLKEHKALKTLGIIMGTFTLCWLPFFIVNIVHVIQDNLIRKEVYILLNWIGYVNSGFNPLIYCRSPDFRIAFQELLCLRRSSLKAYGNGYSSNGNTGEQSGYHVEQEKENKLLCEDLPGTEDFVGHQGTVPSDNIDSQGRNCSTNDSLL
# tim23-1 inh – tim23-1 yeast growth inhibition; inhibition, % at 20 µM; S. cerevisiae tim23-1 growth, BacTiter-Glo luminescence, 24 h; AID 463212; hit rate 1.3% among 330,000;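 active means growth inhibition of the mutant yeast at or above 50%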;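 further: temperature-sensitive mutant grown at 25 °C; plate controls were DMSO-treated mutant yeast for no effect and medium wells lacking yeast for full effect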
# PfHsp90 yeast 2 – inhibits growth of yeast expressing Plasmodium falciparum Hsp90; S. cerevisiae expressing PfHsp90, BacTiter-Glo ATP, 48 h; yeast lacking PDR1 and PDR3 efflux regulators; inhibition, % at 9.4 µM; hit rate 0.32% among 310,000; AID 504621;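 active means every replicate shows inhibition above about 80%, whatever the replicate mean, limit read from the data; inconclusive means mean inhibition reaches the set limit but some replicate falls short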;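 further: 0% = DMSO neutral controls and 100% = 20 µM radicicol positive controls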
# tim10-1 inh – growth inhibitors of tim10-1 mutant yeast; S. cerevisiae tim10-1 ts strain growth, BacTiter-Glo, 24 h; inhibition, % at 20 µM; hit rate 2.2% among 330,000; AID 463190;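 active means inhibition of at least 40%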;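 further: mutant grown at 25 °C; 0% = DMSO wells with yeast and 100% = wells holding no yeast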
# TIM10 inh – TIM10 yeast growth inhibition. S. cerevisiae TIM10 strain growth, BacTiter-Glo luminescence, 24 h. inhibition, % at 10 µM. hit rate 1.4% among 330,000;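 active means inhibition of 40% or more at the single tested concentration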;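 further: wild-type TIM10 isogenic control strain grown at permissive 25 °C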
# tim23-1 confirm – tim23-1 yeast growth inhibition, confirmed; shares compounds with tim23-1 inh; S. cerevisiae tim23-1 growth, BacTiter-Glo luminescence, 24 h; inhibition, % at 20 µM; hit rate 83% among 4,400;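 active means inhibition above about 39% in either of two replicate wells at 20 µM, limit read from the data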;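 further: temperature-sensitive tim23-1 mutant grown at 25 °C; 0% = DMSO wells with yeast and 100% = medium wells without yeast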
# * marks the source's active call; other numbers are inactive results; u = inconclusive; x = no result shown. Hits are enriched below; roughly 3.8% of the tested compounds scored in any of these assays.
SMILES,Beta2AR agonist,tim23-1 inh,PfHsp90 yeast 2,tim10-1 inh,TIM10 inh,tim23-1 confirm
O=c1c2sc3nc(N4CCOCC4)c4c(c3c2ncn1C(c1ccccc1)c1ccccc1)CCCC4,14,x,2,x,x,x
Cc1ccc(NS(=O)(=O)c2ccc(C)c(NC(=S)NCCN3CCOCC3)c2)c(C)c1,2,8,0,1,8,x
COc1ccccc1Nc1nc(N)nc(CSC(=S)N2CCC(C)CC2)n1,-16,50*,7,39,35,36
CCCCN1C(=O)C(=O)c2cc(Cl)ccc21,4,59*,0,18,25,55*
O=C(c1cccnc1)C1Cc2ccccc2C1=O (centres undefined),-5,54*,29,2,13,52*
CC(=O)OC[C@H]1O[C@@H](Oc2cc3ccc(=O)oc3cc2OC(C)=O)[C@H](OC(C)=O)[C@@H](OC(C)=O)[C@@H]1OC(C)=O,21,x,-19,x,x,x
COc1ccc(-c2cc(-c3ccc(F)cc3)nc(N3CCN(C)CC3)n2)cc1,24,55*,10,29,31,58*
COc1ccc(N2CCN(C(c3cccs3)C(C)NC(=O)C(=O)N3CCCC3)CC2)cc1 (centres undefined),4,20,11,5,15,x
COc1ccc(NC(=O)/C(C#N)=C/c2cccnc2)c(OC)c1,4,50*,29,31,27,44*
CN(C)S(=O)(=O)Oc1ccc(C(=O)Nc2cccc(C(F)(F)F)c2)cc1,1,6,15,24,13,x
O=C(COc1ccc(S(=O)(=O)N2CCCC2)cc1)Nc1ccc(F)cc1,-3,28,6,14,17,x
Cc1ccc2oc(=O)c(-c3ccc(O)cc3)c(C)c2c1,0,52*,1,23,13,47*
O=C(Nc1ccc(C(=O)N2CCN(c3ccccc3F)CC2)cc1)C1=CSCCO1,1,53*,1,39,29,42*
CC(C)c1ccc(C(=O)NNC(=O)C2C3CCC(C3)C2C(=O)O)cc1 (centres undefined),x,14,x,12,-9,x
CCOc1ccccc1-c1nnc(CS(=O)(=O)c2ccccc2)o1,1,23,-3,27,-3,x
CCCC(=O)NC(c1cccs1)c1cc(Cl)c2cccnc2c1O (centres undefined),10,56*,120*,15,-15,69*
NNC(=O)Nc1cccc(C(F)(F)F)c1,0,22,x,13,8,x
O=C(NCCS(=O)(=O)NCc1ccc2c(c1)OCO2)c1ccccc1,2,-19,-6,-15,-9,x
COc1cc2sc3cc(NCc4ccc(C)o4)ccc3c(=O)c2cc1OC,2,58*,x,20,14,72*
Cc1ccc(NC(=O)c2ncn(CCCN3CCN(Cc4cccc5ccccc45)CC3)n2)cc1C,36,x,58,x,x,x
N#Cc1ccc(C(=O)Nn2cnnc2)cc1,-7,-1,-17,-5,6,x
O=C(O)c1ccc(N/N=C/c2ccc(-c3ccc(Br)cc3)o2)cc1,10,52*,-27,-3,-25,47*
COC(=O)NCC(C)OC(=O)Nc1cccc(Cl)c1 (centres undefined),-6,-2,7,-7,-5,x
COc1ccc(C2CC(c3ccc(Br)cc3)=NN2C(=O)CCC(=O)O)cc1OC (centres undefined),-3,96*,11,1,-1,15
Cc1ccc(-c2nc(Nc3ccc(O)cc3)c3ccccc3n2)cc1,6,74*,-11,14,27,44*
SMILES,Beta2AR agonist,tim23-1 inh,PfHsp90 yeast 2,tim10-1 inh,TIM10 inh,tim23-1 confirm
CC(=O)Nc1ccc(S(=O)(=O)N(Cc2cccnc2)Cc2cc3ccc(C)cc3[nH]c2=O)cc1,8,52*,-2,38,14,53*
CCCCN(C(=O)COC(=O)COc1c(C)cc(C)cc1C)c1c(N)n(CCC)c(=O)[nH]c1=O,6,22,5,7,2,x
O=C(NC(=S)Nc1ccc2c(c1)OCO2)c1ccccc1,-13,12,-6,-4,18,x
Cc1cccc(OCCC(=O)Nc2ccc(Cl)cc2F)c1,-5,20,-6,-8,-5,x
CC/C=C(\NC(C)=O)c1ccccc1,0,8,-22,8,-1,x
Cc1nc2cc(C(=O)OCC(=O)Nc3cccc(Cl)c3)ccc2n1-c1ccccc1,-6,53*,49,12,16,30
CC(=O)Oc1cccc(N2C(=O)c3cccc4c([N+](=O)[O-])ccc(c34)C2=O)c1,4,51*,-17,33,39,51*
O=C(/C=C/c1ccco1)Nc1ccc2c(c1)OCCO2,7,4,-6,-27,-11,x
O=C(N[C@@H]1c2ccccc2CC[C@@H]1OCc1ccccc1)c1ccc(C(F)(F)F)cc1,3,12,-19,7,-18,x
Cc1ccc(-c2nnc(SCC(=O)N/N=C/c3ccccc3C(=O)O)n2-c2ccccc2)cc1,x,15,x,5,6,x
O=c1cc(CSc2ccc(S(=O)(=O)N3CCCCC3)cn2)nc2sccn12,-4,66*,-24,27,15,38
Cc1ccc2c(c1)C(=O)C(=O)N2Cc1ccc(Br)cc1,19,68*,13,36,39,1
N#Cc1nc(-c2cccc3ccccc23)oc1NCC1CCCO1 (centres undefined),1,54*,x,30,33,52*
CCC(C)Sc1cc(-c2nc3cc(C)ccn3c2NC2CCCCC2)ccc1OC (centres undefined),11,60*,7,34,34,49*
COc1ccc(NS(=O)(=O)c2ccc(N3CCCC3)c(NC(=S)Nc3cccc(S(=O)(=O)N(C)C)c3)c2)cc1,x,52*,x,23,27,78*
O=C(Nc1nc2ccccc2s1)C1CCCN1S(=O)(=O)c1ccc(Cl)cc1 (centres undefined),-12,55*,x,40,7,50*
Cc1ccc(S(=O)(=O)NCc2csc(-c3cccs3)n2)cc1,2,59*,4,36,31,43*
CC(=O)n1cc(N(C(=O)CCl)c2ccccc2)c2ccccc21,-12,54*,11,32,22,38
O=C(COC(=O)/C=C/c1ccc([N+](=O)[O-])cc1)Nc1ccc(F)cc1,15,16,-24,20,7,x
CSCCC(NC(=O)COc1ccccc1)C(=O)N(C)Cc1cccc(F)c1 (centres undefined),-3,10,-24,4,-1,x
Cc1ccc2oc(C(=O)NCc3ncc(C)[nH]3)c(C)c2c1,-11,-11,5,-18,1,x
CCCCNC(=S)N/N=C/C1=CCC2CC1C2(C)C (centres undefined),1,53*,22,31,37,25
Cc1ccc(S(=O)(=O)N/N=C2/CC(c3ccccc3)Oc3ccccc32)cc1[N+](=O)[O-] (centres undefined),6,14,-32,20,28,x
COC(=O)c1ccccc1NC(=O)COC(=O)Cc1ccc(S(=O)(=O)N2CCOCC2)s1,3,x,-7,x,x,x
Cc1ccccc1NC(=S)NC(=O)/C=C/c1ccco1,11,55*,8,21,7,36
CC(C)CCSc1nc(N2CCOCC2)c2c(c1C#N)CC(C)(C)OC2,4,60*,-16,8,0,20
CSc1ncc(S(=O)(=O)c2ccccc2)c(=O)[nH]1,3,8,-24,-10,1,x
CCc1cc2c3c(c1)C(C)CC(C)(C)N3C(=O)/C2=C1\SC(=O)NC1=O (centres undefined),16,59*,20,23,18,50*
O=C(O)C1CCC(CNS(=O)(=O)c2ccccc2)CC1 (centres undefined),5,-6,16,-5,15,x
